Data as given in PubChem BioAssay (NCI).
About 83,000 compounds went through this panel and 20% of them were active in at least one assay; those are over-represented in the sample as a whole.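 Compound tested at a single concentration for 48 hours in 96-well plates; a percent growth value below 10 was scored as active.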 Values without a mark were called inactive. The source made the active and inactive calls.

How the values were obtained:
Test in all cases: NCI-60 one-dose screen, 48 h (100 = growth as untreated, 0 = no growth, -100 = all killed)
Conditions in all cases: 10 µM unless noted
NCI-H23 lung = test system: NCI-H23 lung
NCI-H226 lung = test system: NCI-H226 lung
NCI-H322M lung = test system: NCI-H322M lung
HOP-62 NSCLC = test system: HOP-62 NSCLC
NCI-H460 lung = test system: NCI-H460 lung
HOP-92 NSCLC = test system: HOP-92 NSCLC
NCI-H522 lung = test system: NCI-H522 lung
A549/ATCC NSCLC = test system: A549/ATCC NSCLC
786-0 renal = test system: 786-0 renal
COLO 205 colon = test system: COLO 205 colon

| Compound | growth (NCI-H23 lung) | growth (NCI-H226 lung) | growth (NCI-H322M lung) | growth (HOP-62 NSCLC) | growth (NCI-H460 lung) | growth (HOP-92 NSCLC) | growth (NCI-H522 lung) | growth (A549/ATCC NSCLC) | growth (786-0 renal) | growth (COLO 205 colon) |
| --- | --- | --- | --- | --- | --- | --- | --- | --- | --- | --- |
| C=C(C)[C@@H]1CC=C2c3sc(-c4ccc(C)cc4)nc3C[C@@H](C)[C@]2(C)C1 | 112% | 101% | 101% | 102% | 114% | 103% | 95.7% | 95.3% | 109% | 108% |
| COc1nc(N(C)O)nc(N(C)O)n1 | 43.9% | 49.3% | 37.7% | 26.6% | 8.71% (active) | 52.8% | 56.5% | 33.7% | 8.76% (active) | 19.6% |
| CCCCNC(=O)Oc1ccc2c(=O)c3sc4c(=O)c5ccccc5c(=O)c4c3c(=O)c2c1 | -47.6% (active) | -89% (active) | -96.8% (active) | -79.1% (active) | -74.6% (active) | -30.4% (active) | -69.5% (active) | -61.8% (active) | -37% (active) | -84.9% (active) |
| O=[N+]([O-])c1ccc(-c2cc(-c3ccc(Nc4nc(Nc5ccc(Cl)cc5)nc(Nc5ccc(Cl)cc5)n4)cc3)no2)cc1 | 84.1% | 109% | 88.4% | 87.4% | 95.9% | 66.1% | 80.9% | 88.6% | 89.7% | 95.4% |
| O=c1c2cc(F)ccc2sc2c(NCCCN3CCCC3)nc3ccccc3c12 | 64.2% | 79.2% | 64.1% | 63.5% | 12% | 25.1% | 25.1% | 52.8% | 37.1% | 46% |
| N#Cc1nc(C#N)c(Sc2ccccc2)c(Sc2ccccc2)c1Sc1ccccc1 | -42.1% (active) | 3.05% (active) | 23.9% | -46% (active) | -44.7% (active) | -31.7% (active) | -67.2% (active) | 3.65% (active) | -55.9% (active) | -88.2% (active) |
| COC(=O)c1ccc(C2Nc3ccc(S(=O)(=O)Nc4ccc(C)c(C)c4)cc3C3OCCC23)cc1 (stereo not given) | 59.5% | 85.9% | 96% | 87.3% | 86% | 66% | 52.6% | 78.8% | 93.9% | 94% |
| COc1ccc(NC(=O)CSc2nc(C)c(C(C)=O)n2-c2ccc(Cl)cc2)cc1 | 90.6% | 86.6% | 100% | 88.5% | 102% | 106% | 78.1% | 97.1% | 106% | 102% |
| CCN(CCNc1ccc(C)c2sc3ccccc3c(=O)c12)CC(C)(C)O | 86.7% | 96.7% | 90.4% | 82.8% | 30.3% | 50.9% | 74.2% | 40.8% | 70.4% | 67.8% |
| CC1=C([Se]CC(OC(=O)[C@@H](CO)NC(=O)OC(C)(C)C)C(=O)NC(C)(C)C)C(=O)c2ccccc2C1=O (stereo not given in full) | -74.5% (active) | -98.5% (active) | -73.1% (active) | -60.1% (active) | -61.7% (active) | -68.8% (active) | -92.8% (active) | -11.5% (active) | -100% (active) | -100% (active) |
| CCOC(CN=Cc1cc(C)c2[nH]c3ccccc3c2c1C)OCC | 97.7% | 6.9% (active) | 113% | 102% | 83.1% | 115% | 113% | 102% | 93.2% | 107% |
| CCN(CC)Cc1cccc(C(=O)OC)c1 | 96.6% | 90.2% | 106% | 85.2% | 103% | 87.7% | 101% | 69% | 90.7% | 106% |
| NS(=O)(=O)c1cnccc1Sc1ccncc1S(N)(=O)=O | 96.5% | 95.2% | 124% | 91.7% | 108% | 92.1% | 115% | 109% | 100% | 98.8% |
| COc1cc(-c2n/c(=C\c3c(O)[nH]c4ccc(Cl)cc34)cc3c2=Nc2ccccc2-3)cc(OC)c1OC | -2.92% (active) | 62.6% | 68% | -8.81% (active) | -38% (active) | -25.4% (active) | -0.596% (active) | -39.4% (active) | -37.1% (active) | 8.86% (active) |
| O=C(Nc1ccccc1-c1nc2ccccc2c(=O)[nH]1)c1cc2ccccc2[nH]1 | 82.4% | 72.2% | 84.2% | 71.6% | 93.2% | 68.7% | 78.8% | 87.6% | 98.1% | 103% |
| COC1=C(OC)C(=O)C(OC)=C(OC)C1=O | 98.6% | 93.6% | 95.7% | 112% | 108% | 103% | 108% | 90% | 99.3% | 113% |
| CC(=O)c1nc(Nc2ccc(C)cc2)sc1C | 90.9% | 81.7% | -98.9% (active) | 85.7% | 104% | 73.2% | 86.9% | 96.7% | 98.1% | 105% |
| O=C(CCCCCCN1CC(=O)N2[C@@H](c3ccccc3Cl)c3[nH]c4ccccc4c3C[C@H]2C1=O)NO | 76.8% | 95.4% | 81.8% | 73.3% | 67.8% | -6.12% (active) | 28.8% | 97% | 83.8% | 59.6% |
| COc1ccc(C(=NN=C(N)N)c2ccc(OC)cc2)cc1 | 41.3% | 50.3% | 49% | 36.6% | 29.8% | 3.59% (active) | 34% | 46.1% | 45.4% | -7.03% (active) |
| O=C(Nc1cccc(C(F)(F)F)c1)Nc1cccc(C(F)(F)F)c1 | 1.97% (active) | -1.66% (active) | 16.7% | -1.14% (active) | 5.08% (active) | -16.2% (active) | -35% (active) | -1.94% (active) | 8.34% (active) | -85.2% (active) |
| O=C(Nc1ccccc1)Nc1cccc(Oc2nnc(Cl)c3ccccc23)c1 | 32.7% | 8.66% (active) | 47.3% | -43.4% (active) | 25.3% | -7.51% (active) | 2% (active) | 11.2% | 38.2% | 35.2% |
| CCc1ccccc1-n1c(-c2ccc(Cl)cc2)cc(-c2ccc(Cl)cc2)c(C#N)c1=O | 94.2% | 97.4% | 83.7% | 107% | 93.9% | 72.4% | 78.1% | 94.7% | 98% | 89.4% |
| Cc1cc(C)c2c(-c3nnc(N)s3)cc(=O)oc2c1 | 96.3% | 100% | 99% | 111% | 103% | 115% | 101% | 104% | 99.4% | 116% |
| CCN1C(=O)N(CC)C2C1NN=c1s/c(=C\c3cccs3)c(=O)n12 (stereo not given) | 36.4% | 79% | 42.7% | 46.4% | 8.1% (active) | 64.1% | -9.67% (active) | 25.3% | 28.5% | -6.95% (active) |
| CCCCCCCCCCN(CCCCCCCCCC)CC(=O)c1ccc2cc(Br)c3ccccc3c2c1 | 47.4% | 99.4% | 65.7% | 96.4% | -65.9% (active) | -77% (active) | 63.4% | 82.3% | 54.1% | 104% |
| Nc1nc(N)c2c(n1)NC(c1ccccc1)C1CCc3ccccc3C1=N2 (stereo not given) | 39.3% | 53.3% | 64.4% | 70.2% | 18.5% | 72.2% | 89.9% | 63.4% | 55.1% | 27.6% |
| Cc1occc1-c1n[nH]c(=S)n1N1C(=O)CSC1=S | 102% | 98.7% | 99.4% | 104% | 104% | 103% | 89.3% | 103% | 100% | 111% |
